RORg inh = ROR gamma (mouse) transcription inhibition; P51450; Drosophila S2 Gal4-RORgamma UAS-luciferase reporter, 20 h; Potency, µM (series often up to 53.6 µM), most hits filed as inhibitors; actives 5.4% (n = 310,000); further: nearly all actives have a fitted effect of over 60% in size
Target sequence (P51450 whole entry, looked up, the tested form may be a part): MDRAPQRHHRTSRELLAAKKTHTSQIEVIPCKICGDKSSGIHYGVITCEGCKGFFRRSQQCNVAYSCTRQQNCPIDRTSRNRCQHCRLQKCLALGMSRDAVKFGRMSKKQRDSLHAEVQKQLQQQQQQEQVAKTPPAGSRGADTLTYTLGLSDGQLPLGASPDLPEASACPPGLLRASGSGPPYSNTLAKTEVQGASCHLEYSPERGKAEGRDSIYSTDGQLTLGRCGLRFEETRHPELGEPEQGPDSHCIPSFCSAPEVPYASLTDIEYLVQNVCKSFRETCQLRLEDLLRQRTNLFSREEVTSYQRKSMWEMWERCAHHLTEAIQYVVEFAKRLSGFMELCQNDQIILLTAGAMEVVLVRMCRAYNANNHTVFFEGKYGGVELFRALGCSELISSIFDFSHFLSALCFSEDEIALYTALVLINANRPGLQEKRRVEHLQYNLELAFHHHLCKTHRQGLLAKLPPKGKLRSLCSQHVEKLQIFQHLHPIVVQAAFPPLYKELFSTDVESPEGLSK
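Schneider cells (Drosophila), stable Gal4 DBD–ROR gamma + UAS-luc; 1 hr cmpd preincubation; Cu2+ induction 700 uM final; 20 hr ambient; luminescence.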
Giardia kill = kills Giardia lamblia. actives 0.15% (n = 340,000). activity change, % at 7.66 µM, hits read low. Giardia lamblia trophozoite viability; in the data active means activity change below about -80%; inconclusive means between about -30% and that limit;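 further: parasites exposed to compound for two days anaerobically before the ATP read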
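Each well holds 100 Giardia trophozoites and compound. After two days (48 hrs) at 37 deg C in anaerobic conditions, ATP is quantified by luminescence.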
MCF10A rerep = induces DNA re-replication in MCF 10a normal breast cells; MCF 10A DNA re-replication, Hoechst nuclear intensity, 48 h; Potency, µM (series often up to 46.1 µM), most hits filed as activators; actives 2.9% (n = 350,000); AID 624296; further: nearly all actives have a fitted effect of over 50% in size
Chronic BCR inh = inhibitors of chronic active B-cell receptor signaling; ABC-DLBCL IkBa-CBG/CBR reporter, luminescence ratio, 4 h; Potency, µM (highest dose often 46.1 µM), actives largely listed as inhibitors; actives 0.05% (n = 340,000); active means well fitted inhibition curve with a large enough effect in the signal ratio, with a control signal flat, not every such curve was filed as active; inconclusive means small, poorly fitted or top-dose-only effect, or effect the other way, or a change in a side signal; the % refers to the signal ratio
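TMD8 human ABC-DLBCL cells with doxycycline-inducible IκBα–green luciferase fusion and unfused red luciferase, in 0.5% FBS medium; compounds up to 46 uM, 4 h at 37C. Green/red luminescence ratio, filter-overlap corrected, fitted to concentration-response curves.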
Gal4-VP16 FLuc = counter-screen for ROR gamma inhibitors: Gal4-VP16 reporter | Drosophila S2 Gal4-VP16 UAS-luciferase, luminescence, 20 h | Potency, µM (top dose mostly 53.6 µM), usual class: inhibitors | actives 3.5% (n = 310,000) | AID 2546;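 further: Gal4-VP16 expression switched on by copper sulfate through the metallothionein promoter; nearly all actives have a fitted effect of over 50% in size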
SW480 rerep = inducers of DNA re-replication in SW480 colon cancer cells; SW480 DNA re-replication, Hoechst DNA content imaging, 48 h; Potency, µM (series often up to 46.1 µM), actives largely listed as activators; actives 1.8% (n = 340,000); AID 624297; further: nearly all actives have a fitted effect of over 55% in size
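SW480 cells exposed to compounds for 48 hr at 37 C, 5% CO2, then Hoechst-stained 40 min. Nuclear DNA content imaged by fluorescence scanning (405 nm excitation, 500-530 nm emission); re-replication scored as increased high-intensity nuclei.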
A number is an active result; n = inactive; u = inconclusive; x = not tested or not shown; [ ] = remark or other dose. In the library only some 8.3% were active in any assay of this set; here they are far more common. Unless noted, the call rests on the fitted dose curve; in most records, active means well fitted curve in the direction sought with a large enough effect; inconclusive means small, poorly fitted or top-dose-only effect, or another doubt; inactive means no such curve, though single readings can be large; an effect the other way counts as inactive or inconclusive.

SMILES | RORg inh | Giardia kill | MCF10A rerep | Chronic BCR inh | Gal4-VP16 FLuc | SW480 rerep
Cn1cc(Cl)c(C(=O)OCC(=O)Nc2cccc(Cl)c2)n1 | n | n | n | n | n | n
O=C(/C=C/c1c(C(=O)O)[nH]c2cc(Cl)cc(Cl)c12)Nc1ccccc1 | n | x | x | x | n | x
COc1ccc(NC(=S)NCCSc2ccc(Cl)cc2)c(OC)c1 | 1.1µM | n | u | u | n[0.365 µM] | n
O=C(OCC(=O)N1CCN(c2ccccc2)CC1)c1ccncc1 | x | n | u | n | x | n
O=C(Cc1ccc(Cl)cc1Cl)Nc1ccncc1Cl | n | n | n | n | 5.62µM | n
CCC(=O)NC(NC(=S)Nc1cccc2cccnc12)C(Cl)(Cl)Cl (centres undefined) | n[10 µM] | n | n | n | n | n
CCCn1c(=N)c(C#N)cc2c(=O)n3ccccc3nc21 | n | n | n | n | n | u
Cc1ccccc1S(=O)(=O)N1C[C@H]2CON(C)[C@H]2C[C@H]1c1cccc(N2CCOCC2)c1 | x | n | n | x | x | n
CCOc1ccc(Sc2cc(C(=O)NCc3ccccc3Cl)c3ccccc3n2)cc1 | x | x | x | n | x | x
COc1cc(/C=C/C(=O)O)cc(S(=O)(=O)Nc2ccccc2Oc2ccccc2)c1OC | n | n | n | n | n | n
COc1ccc(-c2c(-c3ccc(OC)nc3)c3ccccc3n2C)cc1 | x | n | 5.2µM | n | x | u
CN(Cc1nc2c(s1)CCCC2)C(=O)CCc1nnc(-c2ccc3c(c2)OCO3)o1 | n | n | n | n | n | n
CCc1ccc(N=C2NC(=O)/C(=C/c3cc(Br)c(OCC(=O)O)c(OC)c3)S2)cc1 | u | n | u | n | n | n[1.84 µM]
Cc1c([N+](=O)[O-])cc(N2C(=O)C=CC2=O)cc1[N+](=O)[O-] | x | n | n | x | x | n
CCN(CC)c1ccc(NC2=C(Cl)C(=O)c3ccccc3C2=O)cc1 | u | n | 4.6µM | u | 11µM | u
Cc1cc(C=O)c(C)n1-c1ccc(NC2CCCC2)c([N+](=O)[O-])c1 | n | n | u | u | n | n
COc1ccc(S(=O)(=O)NCC(=O)Nc2ccc3c(c2)OCCO3)cc1OC | n | n | n | n | n | n
COc1ccccc1-c1c(C)nn2c(NCCN3CCCC3)cc(C)nc12 | 6.3µM | n | n | n | 7.1µM | n
CC(C)Cn1c(CNC(=O)c2ccccc2)nc2ccccc21 | 16µM | n | n | n | u | n
C=CCN(CC=C)C(=O)c1ccc(OC2CCN(C(C)=O)CC2)c(OC)c1 | x | n | n | n | x | n
Cc1ccc(-c2nc(=S)c3c(n2Cc2ccco2)CC(C)(C)OC3)cc1 | 2.8µM | n | u | n | 16µM | u
CC(C)(C)OC(=O)NNC(=O)c1ccc(Cl)cc1 | n | n | n | n | n | n
S=C(NCc1ccco1)NCc1ccco1 | x | n | n | x | x | n
CCNC(=S)NCc1ccc(OC)c(OC)c1 | n | n | n | n | n | n
C/C(=N\NC(=O)COc1ccccc1-c1ccccc1)c1ccccn1 | 1.12µM | n | n | u | u | u
SMILES | RORg inh | Giardia kill | MCF10A rerep | Chronic BCR inh | Gal4-VP16 FLuc | SW480 rerep
N#Cc1ccc(CN2CCCC3(CCN(C(=O)c4csnn4)CC3)C2)cc1 | n | x | x | x | n | x
Cc1cccc2cc3c(NC(=O)C(C)(C)C)nn(CC(C)C)c3nc12 | n | n | u | n | n | 20.6µM
Cc1cc(C(=O)OCC(=O)NNC(=O)c2cccs2)ccc1[N+](=O)[O-] | x | n | u | n | x | 12µM
COc1ccccc1N1CCN(CCCC(=O)c2ccc(F)cc2)CC1 | n | n | n | n | n | n
CCN1/C(=C(\O)c2ccccc2)C(=O)c2ccccc2S1(=O)=O | 10µM | n | u | u | u | u
CN(C)c1ccc(C(=N)c2ccc(N(C)C)cc2)cc1 | n | x | x | x | n | x
CCCCNC(=S)Nc1cc(S(=O)(=O)N2CCCCC2)ccc1C | 5.62µM | n | n | n | 10µM | n
CCOC(=O)C1=CNS(=O)(=O)NC1c1ccc(C#N)cc1 (centres undefined) | x | n | n | n | x | n
O=C(CCl)Nc1ccc(N=Nc2ccccc2)cc1 | u | n | u | u | u | 23.1µM
Fc1ccc(NC(=S)NCc2ccc3c(c2)OCO3)cc1 | 11µM | n | n | n | u | n
Cc1cc(C)c2nc(N3C(=O)C(O)=C(C(=O)c4ccco4)C3c3cccc(O)c3)sc2c1 (centres undefined) | x | n | 21µM | u | x | n
CC(=O)c1cccc(NC(=O)c2cc3ccccn3n2)c1 | 8.9µM | n | n | u | u | n
O=C(OC(C(=O)Nc1ccc(Cl)cc1C(F)(F)F)c1ccccc1)c1c(Cl)cccc1Cl (centres undefined) | n[10 µM] | n | 5.8µM | u | n | n
O=C(Cn1ncn2c(cc3ccccc32)c1=O)NCc1ccco1 | 5.6µM | n | n | n | n | n
CCNc1ccc(Br)cc(C(=O)/C=C/c2ccc(Cl)cc2)c1=O | n | n | 13µM | n | u | u
O=C(O)CCc1ncc(C(F)(F)F)cc1Cl | n | n | n | n | n | n
CCN(CC(=O)N(CC(C)C)c1c(N)n(CC(C)C)c(=O)[nH]c1=O)Cc1nc2ccccc2c(=O)[nH]1 | 4µM | n | n | u | u | n
COc1ccc(CC(=O)NCC2CCCCC2)cc1OC | n | n | n | n | n | 5.8µM
COC(=O)C1=NN(C(=O)c2ccc(C)cc2)C(O)(c2ccc(Cl)cc2)C1 (centres undefined) | n | n | n | n | n | n
O=C(O)CC(CC(=O)O)(C(=O)O)c1ccccc1 | n | n | n | n | n | n
O=C(CCC1CCCC1)Nc1cccc(Cc2ccncc2)c1 | n | n | u | n | n | n
Cc1cccc(/C=N/NC(=O)c2ccccc2OCc2cccc(Br)c2)n1 | 15.8µM | n | 18.4µM | u | u | n
Cc1nc2ccccc2c2nc3ccccc3n12 | n | n | u | u | n | n
O=C(COC(=O)c1ccc(S(=O)(=O)N2CCCC2)cc1)Nc1cccc(Cl)c1 | x | n | n | n | x | n
COc1ccc(C2=NN(C(N)=S)C(c3ccccc3)C2)cc1 (centres undefined) | n | n | n | n | u | u
SMILES | RORg inh | Giardia kill | MCF10A rerep | Chronic BCR inh | Gal4-VP16 FLuc | SW480 rerep
COc1cccc(OC)c1C(=O)NC(C)C12CC3CC(CC(C3)C1)C2 (centres undefined) | n | n | n | n | n | n
O=[N+]([O-])c1ccc(/C=[N+](\[O-])[C@@H]2CCCC[C@@H]2/[N+]([O-])=C/c2ccc([N+](=O)[O-])o2)o1 | n | -82.2 | 23.1µM | n | u | 2.91µM
CCCCn1c(=O)n(CC(=O)Nc2ccc(OC)c(Cl)c2)c(=O)c2c1nc(CO)n2CCC | n | n | n | u | n | n
CC1CN(C(=O)CCC(=O)NCc2ccc(Cl)cc2)c2ccccc2S1 (centres undefined) | n | n | n | n | n | n
O=C(CCCN1C(=O)c2ccccc2C1=O)N1CCc2ccccc2C1 | n | n | n | n | n | n
C/C(CC(=O)NC12CC3CC(CC(C3)C1)C2)=N\NC(=O)c1cnccn1 | 13µM | n | n | u | u | n
Cc1cccc(-n2c(N)c(-c3nc4ccccc4n3C)c3nc4ccccc4nc32)c1 | 2.8µM | n | u | n | 5µM | 5.8µM
